In PubChem BioAssay (Tox21) one finds Potency and outcome data, which are given here for eight compounds.

Results filed as inconclusive are left out. Calls of active or inactive are those of the source. Unless noted, the call rests on the fitted dose curve; in most records, active means well fitted curve in the direction sought with a large enough effect in the repeat runs; inconclusive means weak or mixed curves; inactive means no such curve, though single readings can be large; an effect the other way counts as inactive or inconclusive.

A short description of assay [1]: qHTS assay to identify small molecule antagonists of the sonic hedgehog signaling (Shh) pathway (AID 1259369; calls by dose curve; further: nearly all actives have a fitted effect of over 45% in size; further: potency means the concentration at half of the fitted maximal effect). An outline of the steps:
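Screening used 3T3Gli1-Luc cells at 2,000 per well, compounds delivered in DMSO, and conditioned medium as agonist stimulus; plates incubated 24hr at 37 C and 5% CO2 before a 30min luciferase step.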
(In general: qHTS replaces the single test concentration by a dilution series.)

Assay [2] concerns the target Estrogen receptor beta (Homo sapiens) (UniProt Q92731). In words: qHTS assay to identify small molecule antagonists of the estrogen receptor beta (ER-beta) signaling pathway (AID 1259378; active means well fitted inhibition curve with a large enough effect in the signal ratio in the repeat runs, not every such curve was filed as active; the % refers to the signal ratio). An outline of the steps: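 ER-beta-UAS-bla HEK293T cells in 2% charcoal-stripped FBS medium treated with compound plus 1nM final 17-beta-estradiol for 16 hr at 37C. Beta-lactamase reporter read by FRET substrate fluorescence after 2 hours at room temperature.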

Assay [3] can be described thus: qHTS assay to identify small molecule agonists of the androgen receptor (AR) signaling pathway in the presence of an antagonist - cell viability counter screen (AID 1259379).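 Further: MDA-kb2 human breast cancer cells carrying an MMTV luciferase reporter; series mostly up to about 92 µM; nearly all actives have a fitted effect of over 25% in size.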 The gist of the method: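 In MDA-kb2 cells (human breast carcinoma, MMTV-luciferase), compounds at 15 concentrations plus 3.0uM nilutamide; 16 hr, 37C, 0% CO2; CellTiter-Fluor fluorescence read for viability.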

Assay [4] is described as follows: qHTS assay to identify small molecule agonists of the estrogen receptor beta (ER-beta) signaling pathway - cell viability counter screen (AID 1259380). Further: nearly all actives have a fitted effect of over 30% in size. Further: potency means the concentration at half of the fitted maximal effect. The gist of the method:
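Viability of ER-beta-UAS-bla HEK293T cells was determined by CellTiter-Glo luminescence following 16 hr treatment with test compounds at 37C.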

For assay [5], the target named is Androgen receptor (Homo sapiens) (UniProt P10275). In words: qHTS assay to identify small molecule agonists of the androgen receptor (AR) signaling pathway in the presence of an antagonist (AID 1259381; calls by dose curve; further: nearly all actives have a fitted effect of over 15% in size). The gist of the method: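 Here, 15-concentration compound series were pin-transferred onto MDA-kb2 MMTV-luciferase cells already dosed with nilutamide (3.0uM final). After 16hr at 37C, ONE-Glo was added and luminescence read 30min later at room temperature.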

A short description of assay [6]: qHTS assay to identify small molecule antagonists of the estrogen receptor beta (ER-beta) signaling pathway - cell viability counter screen (AID 1259382). Further: series mostly up to about 92 µM; nearly all actives have a fitted effect of over 55% in size. The gist of the method:
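Tox21 10K library tested in qHTS format on ER-beta-bla HEK293T cells stimulated with 1nM E2; 16 hr treatment at 37C. Same-well CellTiter-Glo luminescence served as the cell viability measure.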

Assay [7] deals with Estrogen receptor (Homo sapiens) (UniProt P03372). In words: qHTS assay to identify small molecule agonists of the estrogen receptor alpha (ER-alpha) signaling pathway in the presence of an antagonist (AID 1259383; calls by dose curve; further: top concentration of the series differs between compounds; nearly all actives have a fitted effect of over 15% in size). The gist of the method:
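In VM7Luc4E2 cells, 4,000 per well, compounds at 15 concentrations were co-incubated 22hr at 37C with 10.0nM final ICI-182,780. Luminescence from the stably transfected 4×ERE-luciferase reporter was recorded 30min after ONE-Glo addition.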

Assay [8] is described as follows: qHTS assay to identify small molecule agonists of the estrogen receptor alpha (ER-alpha) signaling pathway in the presence of an antagonist - cell viability counter screen (AID 1259386).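 Further: series mostly up to about 92 µM; cells exposed to compounds for 22 h at 37 °C before the viability read; nearly all actives have a fitted effect of over 30% in size.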 The gist of the method: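 Fluorescent CellTiter-Fluor viability signal from VM7Luc4E2 cells, with the reagent added during the final hour of a 22hr compound exposure at 37C in the presence of 10.0nM ICI-182,780.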

For assay [9], the target named is Progesterone receptor (Homo sapiens) (UniProt P06401). Description: qHTS assay to identify small molecule agonists of the progesterone receptor (PR) signaling pathway (AID 1346784; calls by dose curve; further: nearly all actives have a fitted effect of over 30% in size). An outline of the steps: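 Agonist qHTS: compounds pinned onto 3,000 PR-UAS-bla HEK 293T cells per well in charcoal-stripped serum medium, 16hr at 37C, then beta-lactamase activity measured by LiveBLAzer FRET fluorescence after 2 hours at room temperature.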

For assay [10] the target is unchanged. In words: qHTS assay to identify small molecule antagonists of the progesterone receptor (PR) signaling pathway (AID 1346795; active means well fitted inhibition curve with a large enough effect in the signal ratio in the repeat runs, not every such curve was filed as active; the % refers to the signal ratio; further: potency means the concentration at half of the fitted maximal effect). An outline of the steps: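 Antagonist mode with agonist R5020 at 1 nM final and 16 hr incubation at 37C. Reporter was beta-lactamase driven by UAS in HEK293T (PR-UAS-bla), 2% charcoal-stripped serum; signal from LiveBLAzer FRET substrate, 2 hr at room temperature.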

Assay [11] is described as follows: qHTS assay to identify small molecule antagonists of the progesterone receptor (PR) signaling pathway - cell viability counter screen (AID 1346798). Further: series mostly up to about 92 µM; nearly all actives have a fitted effect of over 50% in size. An outline of the steps:
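Cytotoxicity read as CellTiter-Glo luminescence (30 min, room temperature) in the same wells as the beta-lactamase readout. HEK293T PR-UAS-bla cells in charcoal-stripped 2% FBS received compound and R5020, then 16 h at 37C, 5% CO2.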

Assay [12] is described as follows: qHTS assay to identify small molecule agonists of the progesterone receptor (PR) signaling pathway - cell viability counter screen (AID 1346799; calls by dose curve; further: nearly all actives have a fitted effect of over 45% in size). An outline of the steps:
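Cytotoxicity measured by CellTiter-Glo luminescence (30 min, RT) in the same wells as the PR beta-lactamase agonist read. Those HEK293T cells had 16 h compound treatment at 37 C in 2% charcoal-stripped FBS medium.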

A short description of assay [13]: qHTS assay to identify small molecule antagonists of the TGF-beta/Smad signaling pathway - cell viability counter screen (AID 1346824). Further: nearly all actives have a fitted effect of over 50% in size. An outline of the steps: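 SBE-bla HEK 293T cells, incubated overnight, then compound plus 0.25 ng/mL TGF-beta1 (stock added) for 5 hr at 37 C. Viability was read in the same wells by CellTiter-Glo luminescence after 30 min at room temperature.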

The nature of assay [14]: qHTS assay to identify small molecule agonists of the TGF-beta/Smad signaling pathway - cell viability counter screen (AID 1346829). Further: top concentration of the series differs between compounds; nearly all actives have a fitted effect of over 45% in size. An outline of the steps: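 HEK 293T SBE-bla line, 5 hr compound exposure at 37 C, multiplexed CellTiter-Glo viability read by luminescence.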
Assay [15] can be described thus: qHTS assay to identify small molecule agonists of the TGF-beta/Smad signaling pathway (AID 1346859; active means well fitted activation curve with a large enough effect in the signal ratio in the repeat runs, not every such curve was filed as active; the % refers to the signal ratio; further: series mostly up to about 77 µM). The gist of the method:
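Fluorescence (ex 405 nm; em 460 and 530 nm) was read 2 h after LiveBLAzer FRET substrate at RT. The preceding compound treatment of overnight-plated SBE-bla HEK293T cells lasted 5 h at 37 C.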

In assay [16] the target is Thyrotropin-releasing hormone receptor (Homo sapiens) (UniProt P34981). Description: qHTS assay to identify small molecule antagonists of the thyrotropin-releasing hormone receptor (TRHR) signaling pathway (AID 1346877; active means well fitted inhibition curve with a large enough effect in the repeat runs, not every such curve was filed as active; further: series mostly up to about 51 µM). An outline of the steps:
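In this cell-based calcium flux format, HEK293 cells expressing TRHR received test compound for 5 min before the agonist TRH (1 nM final). Dye loading lasted 2 h at 37 °C.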

For assay [17] the target is unchanged. In words: qHTS assay to identify small molecule agonists of the thyrotropin-releasing hormone receptor (TRHR) signaling pathway (AID 1346891; calls by dose curve; further: series mostly up to about 58 µM). The gist of the method: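 Agonist-mode intracellular calcium readout: kinetic fluorescence over 3 min at 1 s intervals after compound addition to TRHR-HEK293 cells (18 h seeded, 2 h dye-loaded at 37 C). Fifteen concentrations, triplicates.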

The target of assay [18] is Estrogen receptor beta (Homo sapiens) (UniProt Q92731). In words: qHTS assay to identify small molecule agonists of the estrogen receptor beta (ER-beta) signaling pathway (AID 1259377; active means well fitted activation curve with a large enough effect in the signal ratio in the repeat runs, not every such curve was filed as active; the % refers to the signal ratio). An outline of the steps: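 Ratiometric beta-lactamase FRET read-out came after 2 h substrate loading at room temperature. It followed 16 h compound treatment at 37C of GripTite HEK293T cells carrying a UAS-bla reporter, plated in 2% charcoal-stripped FBS medium.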

A short description of assay [19]: qHTS assay to identify small molecule agonists or antagonists of the thyroid stimulating hormone receptor (TSHR) signaling pathway - wild type cell line counter screen (AID 1259384; calls by dose curve). An outline of the steps: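 Wild-type Hek293 cells, 800/well, 18 h at 37C, then compound with Ro20-1724 for 30 min RT. cAMP by HTRF (cAMP-d2/anti-cAMP cryptate), 1 h RT, fluorescence read. 15 concentrations, triplicates.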

Assay [20] addresses Thyrotropin receptor (Homo sapiens) (UniProt P16473). In words: qHTS assay to identify small molecule antagonists of the thyroid stimulating hormone receptor (TSHR) signaling pathway (AID 1259385; calls by dose curve; further: nearly all actives have a fitted effect of over 20% in size). The gist of the method:
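TSHR-HEK293 cells (800/well) plated 18 h, then compounds with Ro20-1724 and TSH at 1.5 ng/mL final, 30 min at room temperature. cAMP quantified by HTRF (cAMP-d2/anti-cAMP-cryptate, 1 h); 15 concentrations in triplicate.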

Thyrotropin receptor (Homo sapiens), sequence (P16473 whole entry, looked up): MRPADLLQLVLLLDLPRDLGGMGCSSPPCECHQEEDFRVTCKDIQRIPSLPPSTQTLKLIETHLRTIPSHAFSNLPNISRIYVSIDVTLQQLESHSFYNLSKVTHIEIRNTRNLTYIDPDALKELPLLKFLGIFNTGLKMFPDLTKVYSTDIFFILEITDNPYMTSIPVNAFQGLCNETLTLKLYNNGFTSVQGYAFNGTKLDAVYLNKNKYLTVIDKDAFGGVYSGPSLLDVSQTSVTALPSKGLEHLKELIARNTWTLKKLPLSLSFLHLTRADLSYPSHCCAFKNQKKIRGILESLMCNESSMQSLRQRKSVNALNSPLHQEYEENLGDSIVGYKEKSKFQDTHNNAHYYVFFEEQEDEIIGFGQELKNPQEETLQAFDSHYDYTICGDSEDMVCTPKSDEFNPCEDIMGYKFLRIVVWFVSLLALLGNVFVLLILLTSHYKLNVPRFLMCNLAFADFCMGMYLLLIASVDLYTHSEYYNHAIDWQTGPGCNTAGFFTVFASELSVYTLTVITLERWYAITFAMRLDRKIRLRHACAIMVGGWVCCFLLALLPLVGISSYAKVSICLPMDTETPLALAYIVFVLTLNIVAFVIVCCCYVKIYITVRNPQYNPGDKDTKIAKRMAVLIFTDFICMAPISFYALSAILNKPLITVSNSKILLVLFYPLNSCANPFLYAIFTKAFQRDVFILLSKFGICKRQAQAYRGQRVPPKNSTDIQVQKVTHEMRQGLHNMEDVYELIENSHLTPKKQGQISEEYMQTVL
Thyrotropin-releasing hormone receptor (Homo sapiens), sequence (P34981 whole entry, looked up): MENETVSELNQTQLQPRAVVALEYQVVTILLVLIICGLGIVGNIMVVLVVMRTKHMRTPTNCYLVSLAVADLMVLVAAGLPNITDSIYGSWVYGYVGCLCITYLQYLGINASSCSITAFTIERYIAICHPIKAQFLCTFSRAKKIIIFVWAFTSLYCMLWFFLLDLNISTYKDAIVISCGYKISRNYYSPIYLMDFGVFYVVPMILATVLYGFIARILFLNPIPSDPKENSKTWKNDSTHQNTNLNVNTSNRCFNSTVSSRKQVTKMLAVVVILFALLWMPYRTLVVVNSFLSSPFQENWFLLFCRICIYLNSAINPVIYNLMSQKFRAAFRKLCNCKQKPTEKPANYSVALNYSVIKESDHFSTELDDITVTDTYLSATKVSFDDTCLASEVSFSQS
Estrogen receptor beta (Homo sapiens), sequence (Q92731 whole entry, looked up): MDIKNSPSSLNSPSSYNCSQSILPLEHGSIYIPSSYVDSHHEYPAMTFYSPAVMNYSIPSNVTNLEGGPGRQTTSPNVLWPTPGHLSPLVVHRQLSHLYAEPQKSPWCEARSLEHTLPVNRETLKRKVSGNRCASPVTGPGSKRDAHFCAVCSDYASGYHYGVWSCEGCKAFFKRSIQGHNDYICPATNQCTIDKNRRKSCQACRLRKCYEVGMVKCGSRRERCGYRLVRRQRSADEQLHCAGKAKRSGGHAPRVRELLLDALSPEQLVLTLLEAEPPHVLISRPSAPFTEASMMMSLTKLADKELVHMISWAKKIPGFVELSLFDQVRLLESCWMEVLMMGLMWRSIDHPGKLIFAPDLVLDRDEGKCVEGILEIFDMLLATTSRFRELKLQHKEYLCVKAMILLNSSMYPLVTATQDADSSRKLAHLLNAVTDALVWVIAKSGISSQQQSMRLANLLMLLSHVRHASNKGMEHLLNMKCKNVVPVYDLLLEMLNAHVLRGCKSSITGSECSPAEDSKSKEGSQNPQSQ
Estrogen receptor (Homo sapiens), sequence (P03372 whole entry, looked up): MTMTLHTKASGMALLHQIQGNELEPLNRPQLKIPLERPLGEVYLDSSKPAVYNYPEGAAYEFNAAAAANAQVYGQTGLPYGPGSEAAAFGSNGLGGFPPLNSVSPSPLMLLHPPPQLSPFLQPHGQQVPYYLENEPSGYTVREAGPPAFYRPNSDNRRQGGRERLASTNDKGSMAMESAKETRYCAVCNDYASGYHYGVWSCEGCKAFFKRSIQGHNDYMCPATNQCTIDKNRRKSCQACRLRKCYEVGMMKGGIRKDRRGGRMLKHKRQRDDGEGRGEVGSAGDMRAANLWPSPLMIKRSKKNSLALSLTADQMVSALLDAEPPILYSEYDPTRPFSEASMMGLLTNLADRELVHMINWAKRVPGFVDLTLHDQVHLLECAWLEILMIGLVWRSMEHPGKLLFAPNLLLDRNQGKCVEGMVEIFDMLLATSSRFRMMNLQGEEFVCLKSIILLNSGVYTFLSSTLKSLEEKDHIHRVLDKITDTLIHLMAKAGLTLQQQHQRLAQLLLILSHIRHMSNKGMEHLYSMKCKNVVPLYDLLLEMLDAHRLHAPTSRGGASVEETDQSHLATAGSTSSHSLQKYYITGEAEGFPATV
Progesterone receptor (Homo sapiens), sequence (P06401 whole entry, looked up): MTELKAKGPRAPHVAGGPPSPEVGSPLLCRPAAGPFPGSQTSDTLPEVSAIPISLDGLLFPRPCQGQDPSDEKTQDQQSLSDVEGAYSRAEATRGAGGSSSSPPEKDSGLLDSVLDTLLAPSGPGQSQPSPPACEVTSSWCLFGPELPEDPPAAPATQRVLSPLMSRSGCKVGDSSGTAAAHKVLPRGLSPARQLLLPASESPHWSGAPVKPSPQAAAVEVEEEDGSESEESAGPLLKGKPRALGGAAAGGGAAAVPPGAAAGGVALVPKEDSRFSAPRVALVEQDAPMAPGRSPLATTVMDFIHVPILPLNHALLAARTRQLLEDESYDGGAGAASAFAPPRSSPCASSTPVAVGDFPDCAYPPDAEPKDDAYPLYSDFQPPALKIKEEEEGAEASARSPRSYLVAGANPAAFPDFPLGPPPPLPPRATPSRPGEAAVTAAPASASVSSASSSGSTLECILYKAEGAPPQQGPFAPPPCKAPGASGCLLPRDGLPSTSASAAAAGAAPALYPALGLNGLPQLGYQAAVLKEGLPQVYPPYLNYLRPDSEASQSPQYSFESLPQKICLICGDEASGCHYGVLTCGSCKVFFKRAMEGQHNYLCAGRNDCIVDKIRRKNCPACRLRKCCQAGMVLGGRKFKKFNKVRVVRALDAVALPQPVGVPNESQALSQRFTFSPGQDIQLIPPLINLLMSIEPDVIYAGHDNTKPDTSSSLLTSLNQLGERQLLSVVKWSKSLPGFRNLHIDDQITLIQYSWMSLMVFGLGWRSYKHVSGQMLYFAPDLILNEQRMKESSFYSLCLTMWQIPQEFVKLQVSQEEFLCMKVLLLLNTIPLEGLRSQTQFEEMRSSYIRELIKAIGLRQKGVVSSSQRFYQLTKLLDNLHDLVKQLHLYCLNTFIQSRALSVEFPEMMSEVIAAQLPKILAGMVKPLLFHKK
Androgen receptor (Homo sapiens), sequence (P10275 whole entry, looked up): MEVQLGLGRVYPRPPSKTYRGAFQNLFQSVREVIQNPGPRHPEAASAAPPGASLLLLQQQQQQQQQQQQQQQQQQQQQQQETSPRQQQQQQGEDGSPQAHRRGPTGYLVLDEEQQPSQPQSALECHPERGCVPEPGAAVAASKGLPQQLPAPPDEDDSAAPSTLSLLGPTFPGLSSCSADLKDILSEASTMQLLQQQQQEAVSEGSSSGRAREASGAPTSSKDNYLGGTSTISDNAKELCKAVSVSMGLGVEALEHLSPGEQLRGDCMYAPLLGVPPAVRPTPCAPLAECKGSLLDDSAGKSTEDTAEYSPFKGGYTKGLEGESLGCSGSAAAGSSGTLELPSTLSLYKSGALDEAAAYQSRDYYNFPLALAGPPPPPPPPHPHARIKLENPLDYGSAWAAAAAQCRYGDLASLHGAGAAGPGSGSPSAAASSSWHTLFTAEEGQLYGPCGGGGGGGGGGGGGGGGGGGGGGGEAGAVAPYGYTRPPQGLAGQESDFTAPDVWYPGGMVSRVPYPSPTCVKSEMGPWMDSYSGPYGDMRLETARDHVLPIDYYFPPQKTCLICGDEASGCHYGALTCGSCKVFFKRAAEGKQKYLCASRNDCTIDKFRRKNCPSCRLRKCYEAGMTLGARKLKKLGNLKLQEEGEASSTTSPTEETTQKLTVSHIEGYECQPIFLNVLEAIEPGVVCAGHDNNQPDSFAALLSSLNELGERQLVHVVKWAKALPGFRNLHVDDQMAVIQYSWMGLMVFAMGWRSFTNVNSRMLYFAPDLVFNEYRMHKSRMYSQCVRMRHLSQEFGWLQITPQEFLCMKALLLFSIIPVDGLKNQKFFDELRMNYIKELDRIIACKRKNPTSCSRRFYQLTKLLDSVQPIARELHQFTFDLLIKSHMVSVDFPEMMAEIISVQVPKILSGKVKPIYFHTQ

For `CCN(CC)CCNC(=O)c1ccc(NC(C)=O)cc1`, the Potency result in assay [1], in [2], in [3], in [4], in assay [5] and in [6] was “inactive” each time. In addition, the Potency entry in [7], in [8], in assay [9], in [10], in [11] and in assay [12] was “inactive” each time. Further, the Potency entry in assay [17] was “inactive”. Also, the compound was called inactive in assay [13], in [14], in [15] and in assay [16].
Consider `O=c1[nH]c2ccc(S(=O)CCN3CCC(Cc4ccc(F)cc4)CC3)cc2o1` (stereo not drawn), for which the Potency result in [1], in assay [18], in [4], in assay [6], in assay [7] and in [9] was “inactive” each time. In assay [17], the Potency entry is “inactive”. Besides, the outcome in [19], in [13], in [14] and in assay [16] was inactive.
For the compound `CCC(C(=O)OCCN(CC)CC)c1ccccc1` (stereo not drawn), the Potency result in assay [1], in assay [2], in assay [3], in assay [4], in assay [5] and in assay [6] was “inactive” in each case. For the same compound, the Potency result in [7], in assay [20], in assay [8], in assay [9], in assay [10] and in assay [12] was “inactive” each time. Also, in assay [17], the Potency entry was “inactive”. Also, the compound was classed as inactive in [19], in assay [13], in assay [14], in [15] and in [16].
On to `C[Si](NC1CCCCC1)(NC1CCCCC1)NC1CCCCC1`, for which the Potency result in assay [1], in [2], in [3], in assay [7], in assay [8] and in assay [9] was “inactive” throughout. Moreover, the Potency result in assay [17] was “inactive”. The Potency in assay [4] is 27.3 µM (active). For the same compound, the result in [19], in [13], in assay [14], in assay [15] and in assay [16] was inactive.
As for `O=C1NCCN1`, the Potency result in [1], in assay [2], in [3], in assay [4], in assay [6] and in assay [7] was “inactive” in each case. The Potency entry in assay [20], in assay [9], in [10], in [11] and in assay [12] was “inactive” in each case. In addition, the compound was called inactive in assay [19], in [13], in assay [14] and in assay [15].
For `CC(C)(C)C(=O)C(Oc1ccc(Cl)cc1)n1ccnc1` (stereo not drawn), the Potency result in [1], in [18], in assay [3], in [6], in assay [7] and in assay [8] was “inactive” throughout. Further, the Potency result in assay [9] and in assay [11] was “inactive” in each case. Moreover, the values for the Potency in [4] and in assay [10] were 1.19 µM (active) and 23.7 µM (active), respectively. Also, the call in assay [13], in [14], in assay [15] and in assay [16] was inactive.
As for `COC(=O)Nc1nc2ccc(C(=O)c3cccs3)cc2[nH]1`, the Potency in assay [1] is 0.335 µM (active). Also, the Potency entry in assay [2], in assay [3], in assay [4], in assay [6], in [20] and in assay [9] was “inactive” each time. For the same compound, the call in assay [19], in assay [13], in assay [14] and in assay [15] was inactive.
Take `COC(OC)(C(=O)c1ccccc1)c1ccccc1`: the Potency result in assay [1], in assay [2], in assay [3], in assay [4], in [6] and in [20] was “inactive” throughout. The Potency result in [9], in assay [11], in assay [12] and in [17] was “inactive” each time. Besides, the result in [13], in assay [14], in [15] and in assay [16] was inactive.
